Here are results for five compounds from PubChem BioAssay.

Experiment [1] is described as follows: small molecules captured by biotinylated probe aFSTL3 – biochemical, small-molecule microarray, fluorescence 635/667, stem cell growth factor project, primary screen (AID 1064).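 Further: measures binding of the biotinylated anti-FSTL3 antibody to printed compounds.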 The conditions noted are these: higher = more signal.
The nature of experiment [2]: binders from COS7 lysate, DM2A8 probe, primary screen, torsin A project, cell lysate, small-molecule microarray, fluorescence 635/667 (AID 1065). To be noted: higher = more signal, COS7 lysate expressing mutant human TOR1A.
Experiment [3] in a line: small molecules captured by biotinylated probe aFGF2 – biochemical, small-molecule microarray, fluorescence 635/667, stem cell growth factor project, primary screen (AID 1067).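 Further: measures binding of biotinylated aFGF2 protein to printed compounds on slides; z-score merges feature fluorescence and signal-to-noise across triplicate slides.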 To be noted: higher = more signal.
Experiment [4] in a line: small molecules captured by biotinylated probe aFGF10 – biochemical, small-molecule microarray, fluorescence 635/667, stem cell growth factor project, primary screen (AID 1071).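 Further: score merges 667 nm spot intensity and signal to noise from triplicate slides.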 The conditions noted are these: higher = more signal.
The target in experiment [5] is Neurogenic locus notch homolog protein 2 (Homo sapiens) (UniProt Q04721). Kind of experiment: small molecules binding Notch2 protein – biochemical, small-molecule microarray, 635 nm fluorescence, stem cell growth factors, primary screen (AID 1073). The conditions noted are these: higher = more signal.
Experiment [6] deals with Pro-neuregulin-1, membrane-bound isoform (Homo sapiens) (UniProt Q02297). The experiment is described as follows: small molecules binding neuregulin-1 protein – biochemical, small-molecule microarray, fluorescence 635/667, psychiatric disease protein project, primary screen (AID 1075).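 Further: score combines 667 nm spot fluorescence with signal to noise.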 The conditions noted are these: NRG1 binding, 635 nm fluorescence, higher = more signal.

Experiment [7] has as its system Neuregulin-1 EGF-like domain. The experiment is described as follows: small molecules binding NRG1 EGF domain – biochemical, small-molecule microarray, 635 nm fluorescence, primary screen (AID 1081).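 Further: binding of the protein to compounds printed on small-molecule microarray slides.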 The conditions noted are these: higher = more signal.
Experiment [8] is described as follows: FRG1 expression reporter modulators in myotubes – cell-based, C2C12 myotubes, firefly/Renilla luciferase, luminescence, FRG1 inhibition for FSHD, primary screen (AID 1084). To be noted: FRG1 promoter luciferase, higher = more signal, called active from +8 up or from −8 down.
Experiment [9] is described as follows: small molecules captured by biotinylated probe aFST – biochemical, small-molecule microarray, fluorescence 635/667, stem cell growth factor project, primary screen (AID 1086).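 Further: score merges 667 nm fluorescence with signal-to-noise of each printed compound spot.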 The conditions noted are these: higher = more signal.
Experiment [10] in a line: binders of probe aHhip on microarray, primary screen, stem cell growth factor project, biochemical, small-molecule microarray, fluorescence 635/667 (AID 1087).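 Further: score merges spot fluorescence at 667nm with spot signal to noise ratio.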 The conditions noted are these: higher = more signal.
Experiment [11] concerns PRMT1 (protein arginine N-methyltransferase 1). Kind of experiment: small molecules binding arginine methyltransferase PRMT1 – biochemical, small-molecule microarray, 635 nm fluorescence, primary screen (AID 1088).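 Further: binding of Prmt1 protein to compounds spotted on small-molecule microarray slides.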 To be noted: higher = more signal.
Experiment [12] can be described thus: growth effects on S. cerevisiae YJM789 – YJM789 clinical isolate, OD600, 24 h, basal, primary screen (AID 1089).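 Further: growth of clinical yeast isolate S. cerevisiae YJM 789 seeded 1000 cells per well; test concentration not given here.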 The conditions noted are these: higher = more signal, called active from +8 up or from −8 down.
The nature of experiment [13]: S. pombe growth modifiers, basal conditions – strain 972, OD600, 24 h, no modulator, primary screen (AID 1090).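 Further: basal condition with compound alone and no growth modifier present; test concentration not given here.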 To be noted: S. pombe 972 growth, higher = more signal, called active from +8 up or from −8 down.
A short description of experiment [14]: budding yeast growth modifiers under rapamycin – strain BY4716, OD600, 96 h, primary screen (AID 1091). Further: test concentration not given here. The conditions noted are these: S. cerevisiae BY4716 + rapamycin, higher = more signal, called active from +8 up or from −8 down.
Experiment [15] concerns the target Torsin-1A-interacting protein 2 (Homo sapiens) (UniProt Q8NFQ8). The experiment is described as follows: small molecules binding lysate-expressed LULL1 – cell lysate, human LULL1 lysate, 635/667 nm fluorescence, primary screen (AID 1092).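 Further: probe is lysate of COS7 cells overexpressing human LULL1; score merges per-feature 667 nm fluorescence with signal-to-noise.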 To be noted: small-molecule microarray, hLULL1 lysate binding, 635 nm fluorescence; higher = more signal.
The nature of experiment [16]: optical density change of DRC41 E. coli – strain DRC41, OD650, 24 h, E. coli filamentation project, primary screen (AID 1093).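 Further: MC1000 strain lacking acrAB efflux and sulA so SOS filamentation is blocked; test concentration not given here.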 To be noted: E. coli DRC41 growth, higher = more signal, called active from +8 up or from −8 down.
Experiment [17] in a line: probe aLefty2 binding to arrayed compounds – biochemical, biotinylated probe, 635/667 nm fluorescence, primary screen (AID 1094).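 Further: score merges spot fluorescence near 667 nm with spot signal-to-noise ratio.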 The conditions noted are these: small-molecule microarray, higher = more signal.
The subject of experiment [18] is Noggin (protein binding on small-molecule microarray). The experiment is described as follows: small molecules binding Noggin protein – biochemical, 635/667 nm fluorescence, primary screen (AID 1095).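 Further: score merges 667 nm feature fluorescence with signal to noise over triplicate slides.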 To be noted: 635 nm fluorescence, higher = more signal.
Experiment [19] concerns the target Neurogenic locus notch homolog protein 3 (Homo sapiens) (UniProt Q9UM47). The experiment is described as follows: small molecules binding NOTCH3 protein – biochemical, 635/667 nm fluorescence, primary screen (AID 1096). To be noted: small-molecule microarray, 635 nm fluorescence, higher = more signal.
A short description of experiment [20]: probe aEGFR binding to arrayed compounds – biochemical, biotinylated probe, 635/667 nm fluorescence, primary screen (AID 1097).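 Further: probe is a biotinylated anti-EGFR antibody binding compounds printed on slides; score combines fluorescence near 667 nm and signal to noise of each spot.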 The conditions noted are these: small-molecule microarray, higher = more signal.

Calls of active or inactive are those of the source.

Sequence of Pro-neuregulin-1, membrane-bound isoform (Homo sapiens) (Q02297 whole entry, looked up, canonical isoform): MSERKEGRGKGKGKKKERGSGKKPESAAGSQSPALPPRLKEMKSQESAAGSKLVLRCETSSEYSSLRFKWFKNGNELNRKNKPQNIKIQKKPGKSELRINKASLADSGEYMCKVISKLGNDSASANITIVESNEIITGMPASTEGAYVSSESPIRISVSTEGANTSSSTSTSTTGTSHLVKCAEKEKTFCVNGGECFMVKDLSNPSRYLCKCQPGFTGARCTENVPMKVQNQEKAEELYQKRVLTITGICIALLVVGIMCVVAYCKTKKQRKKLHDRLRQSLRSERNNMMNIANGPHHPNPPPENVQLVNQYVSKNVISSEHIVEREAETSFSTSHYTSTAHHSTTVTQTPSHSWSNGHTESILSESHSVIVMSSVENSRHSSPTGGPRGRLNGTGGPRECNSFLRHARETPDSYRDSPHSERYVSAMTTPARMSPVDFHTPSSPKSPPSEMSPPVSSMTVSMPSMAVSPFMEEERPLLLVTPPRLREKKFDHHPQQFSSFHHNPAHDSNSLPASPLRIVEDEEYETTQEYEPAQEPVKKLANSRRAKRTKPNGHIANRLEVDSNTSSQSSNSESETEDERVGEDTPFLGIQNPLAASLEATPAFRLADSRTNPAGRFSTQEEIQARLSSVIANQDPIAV
Sequence of Neurogenic locus notch homolog protein 2 (Homo sapiens) (Q04721 whole entry, looked up, canonical isoform): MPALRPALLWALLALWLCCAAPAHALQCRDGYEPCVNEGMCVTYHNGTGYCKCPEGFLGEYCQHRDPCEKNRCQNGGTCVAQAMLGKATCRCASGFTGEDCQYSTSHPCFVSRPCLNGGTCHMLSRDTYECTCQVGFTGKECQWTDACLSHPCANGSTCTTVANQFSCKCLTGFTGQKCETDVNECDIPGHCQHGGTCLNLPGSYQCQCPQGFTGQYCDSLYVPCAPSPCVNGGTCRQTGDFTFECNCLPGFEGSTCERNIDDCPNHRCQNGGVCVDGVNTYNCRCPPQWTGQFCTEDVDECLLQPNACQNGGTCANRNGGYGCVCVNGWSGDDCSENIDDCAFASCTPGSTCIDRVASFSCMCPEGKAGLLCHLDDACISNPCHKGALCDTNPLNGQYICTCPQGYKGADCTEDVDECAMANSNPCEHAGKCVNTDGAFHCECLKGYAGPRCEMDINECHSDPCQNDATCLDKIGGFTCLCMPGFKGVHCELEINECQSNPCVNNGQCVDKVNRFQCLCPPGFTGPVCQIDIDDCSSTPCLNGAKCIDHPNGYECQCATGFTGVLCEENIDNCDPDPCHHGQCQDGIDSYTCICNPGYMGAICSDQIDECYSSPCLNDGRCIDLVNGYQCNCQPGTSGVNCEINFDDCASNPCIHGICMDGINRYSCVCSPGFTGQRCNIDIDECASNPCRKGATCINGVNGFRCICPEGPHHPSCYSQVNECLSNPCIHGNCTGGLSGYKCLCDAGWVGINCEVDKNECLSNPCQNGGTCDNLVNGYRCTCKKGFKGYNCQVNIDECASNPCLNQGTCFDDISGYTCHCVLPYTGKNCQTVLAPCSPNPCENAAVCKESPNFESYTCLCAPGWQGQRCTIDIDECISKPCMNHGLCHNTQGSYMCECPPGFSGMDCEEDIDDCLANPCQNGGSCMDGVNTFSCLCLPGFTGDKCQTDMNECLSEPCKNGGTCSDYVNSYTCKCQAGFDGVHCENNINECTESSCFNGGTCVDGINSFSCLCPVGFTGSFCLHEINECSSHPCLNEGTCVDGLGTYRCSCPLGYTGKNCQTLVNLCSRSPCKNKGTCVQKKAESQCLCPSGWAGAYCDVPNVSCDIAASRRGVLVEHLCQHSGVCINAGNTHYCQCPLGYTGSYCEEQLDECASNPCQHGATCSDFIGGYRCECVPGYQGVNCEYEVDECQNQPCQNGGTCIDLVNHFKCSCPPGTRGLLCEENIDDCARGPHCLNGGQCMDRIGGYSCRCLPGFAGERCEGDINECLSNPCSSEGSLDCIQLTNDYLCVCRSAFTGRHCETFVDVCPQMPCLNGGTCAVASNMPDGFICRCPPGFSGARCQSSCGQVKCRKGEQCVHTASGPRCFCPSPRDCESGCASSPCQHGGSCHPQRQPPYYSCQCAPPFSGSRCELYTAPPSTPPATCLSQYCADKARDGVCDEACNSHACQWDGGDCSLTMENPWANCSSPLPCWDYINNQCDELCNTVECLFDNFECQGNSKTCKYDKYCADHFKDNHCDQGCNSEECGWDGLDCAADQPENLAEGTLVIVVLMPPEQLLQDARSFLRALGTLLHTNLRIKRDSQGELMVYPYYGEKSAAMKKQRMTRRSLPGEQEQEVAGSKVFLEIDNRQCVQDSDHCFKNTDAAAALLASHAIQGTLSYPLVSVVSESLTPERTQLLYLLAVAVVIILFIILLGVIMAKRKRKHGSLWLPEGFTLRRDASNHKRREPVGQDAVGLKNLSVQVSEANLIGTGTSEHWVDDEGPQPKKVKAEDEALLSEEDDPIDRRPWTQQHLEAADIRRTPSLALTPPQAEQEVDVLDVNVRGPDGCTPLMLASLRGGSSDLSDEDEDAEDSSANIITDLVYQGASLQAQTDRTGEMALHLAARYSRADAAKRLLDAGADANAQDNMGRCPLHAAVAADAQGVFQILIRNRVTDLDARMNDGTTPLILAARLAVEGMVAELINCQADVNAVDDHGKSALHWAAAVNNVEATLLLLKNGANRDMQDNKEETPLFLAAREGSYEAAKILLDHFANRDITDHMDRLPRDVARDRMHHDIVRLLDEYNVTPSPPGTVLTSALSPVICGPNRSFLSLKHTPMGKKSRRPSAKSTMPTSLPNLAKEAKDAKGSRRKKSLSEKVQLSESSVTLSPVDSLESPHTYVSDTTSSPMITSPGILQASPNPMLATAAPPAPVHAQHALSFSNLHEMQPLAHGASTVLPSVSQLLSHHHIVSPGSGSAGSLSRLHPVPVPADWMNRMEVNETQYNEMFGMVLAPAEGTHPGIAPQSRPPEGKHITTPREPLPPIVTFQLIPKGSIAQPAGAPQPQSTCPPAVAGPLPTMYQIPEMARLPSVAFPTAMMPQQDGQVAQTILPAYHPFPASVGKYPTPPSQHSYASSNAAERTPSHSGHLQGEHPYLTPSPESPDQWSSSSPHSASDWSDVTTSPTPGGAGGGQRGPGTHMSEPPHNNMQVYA
Sequence of Torsin-1A-interacting protein 2 (Homo sapiens) (Q8NFQ8 whole entry, looked up): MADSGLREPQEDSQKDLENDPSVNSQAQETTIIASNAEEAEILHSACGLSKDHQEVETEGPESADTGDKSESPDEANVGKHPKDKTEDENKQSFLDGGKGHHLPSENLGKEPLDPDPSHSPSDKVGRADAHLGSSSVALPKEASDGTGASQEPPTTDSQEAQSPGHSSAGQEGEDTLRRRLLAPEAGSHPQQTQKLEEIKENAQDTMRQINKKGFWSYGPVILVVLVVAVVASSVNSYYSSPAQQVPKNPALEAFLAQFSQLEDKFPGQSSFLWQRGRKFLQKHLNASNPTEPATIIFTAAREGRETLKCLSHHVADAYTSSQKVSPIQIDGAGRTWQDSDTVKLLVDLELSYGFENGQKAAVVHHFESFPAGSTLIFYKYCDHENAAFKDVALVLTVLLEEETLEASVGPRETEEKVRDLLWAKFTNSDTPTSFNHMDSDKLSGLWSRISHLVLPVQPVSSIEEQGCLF

As to `CC(=O)NCCCC[C@@H]1NC(=O)[C@H]2C[C@@H](C(=O)NCCCCCCN(C)C)[C@@H](c3ccc(O)cc3)N2C1=O`, the composite z-score in experiment [1] is -0.463; in [2], 1.68; in experiment [3], -0.0876; in experiment [4] it was 0.785; in experiment [5], 0.269; in experiment [6], 1.43. Also, the composite z-score in experiment [7] was 1.48; in experiment [9] it was 0.31; in [10] it was 0.0401; in [11], 1.54; in [15], 2.97; in [17], -0.0391. The composite z-score in experiment [18] came to 1.71; in experiment [19], 0.989; in experiment [20], 0.0122. Further, the z-score in experiment [8] is 4.59 (inactive); in [12], -0.139 (inactive); in [13], -0.566 (inactive); in experiment [14], 0.613 (inactive); in [16] it was -0.179 (inactive).
With `Cc1ccc(S[C@]2(C(=O)NC3CC3)CC(=O)N(Cc3cc(C(F)(F)F)cc(C(F)(F)F)c3)[C@@H]2c2ccc(CO)cc2)cc1`, the composite z-score is -0.293 in experiment [1]; 0.0772 in [2]; -0.138 in [3]; 0.138 in [4]; 0.1 in experiment [5]; 0.522 in experiment [6]. In addition, the composite z-score in experiment [7] is 1.24; in experiment [9] it was 0.0733; in experiment [10], -0.295; in experiment [11] it was 1.55; in experiment [15], 2.27; in [17] it was -0.213. The composite z-score in [18] is 0.756; in experiment [19], 0.58; in [20] it was -0.0772. Also, the z-score in experiment [8] is -0.799 (inactive); in experiment [12], -1.18 (inactive); in [13], -1.51 (inactive); in experiment [14], -2.53 (inactive); in [16], -0.83 (inactive).
In the case of `CO[C@H]1COC(=O)CC=C[C@H](C)COC(=O)[C@@H](OCc2ccccc2)C=C[C@@H]1C`, the composite z-score was -0.938 in experiment [1]; 2.14 in experiment [2]; -0.317 in experiment [3]; -1.11 in experiment [4]; -1.49 in [5]; 0.311 in experiment [6]. In addition, the composite z-score was 0.958 in experiment [7]; -0.0875 in experiment [9]; -0.12 in experiment [10]; 1.52 in experiment [11]; 0.059 in experiment [15]; -0.368 in experiment [17]. The figures for the composite z-score in experiment [18], in experiment [19] and in [20] were 2.03, -0.532 and -0.322, respectively. Further, the z-score in experiment [8] is 0.236 (inactive); in experiment [12], 0.0706 (inactive); in [13], -1.39 (inactive); in experiment [14] it was -0.993 (inactive); in experiment [16], 0.0129 (inactive).
In the case of `O=C1O[C@@H](c2ccccc2)[C@@H](c2ccccc2)N2[C@@H](c3ccc(O)cc3)[C@]3(C(=O)Nc4ccccc43)[C@@H](C(=O)N3CCN(c4ncccn4)CC3)[C@H]12`, the composite z-score is 0.0022 in experiment [1]; 0.637 in [2]; 0.142 in experiment [3]; 0.0271 in [4]; -0.486 in experiment [5]; 0.474 in [6]. The composite z-score in experiment [7] is 1.25; in experiment [9], 0.0944; in experiment [10] it was 0.0274; in [11], 1.29; in experiment [15], 2.71; in experiment [17], -0.12. Further, the figures for the composite z-score in [18], in experiment [19] and in experiment [20] were -0.534, 0.079 and -0.179, respectively. Besides, the z-score is -3.02 (inactive) in experiment [8]; 0.2 (inactive) in [12]; -1.95 (inactive) in [13]; 1.98 (inactive) in experiment [14]; 3.16 (inactive) in experiment [16].
On to `COc1cc(Cc2cc3c(c(CCc4ccccc4)n2)[Si](C(C)C)(C(C)C)OC3)cc(OC)c1OC`, for which the composite z-score was -0.0934 in experiment [1]; -0.0736 in [2]; -0.146 in experiment [3]; -0.108 in experiment [4]; -0.0899 in experiment [5]; -0.35 in experiment [6]. In addition, the composite z-score in experiment [7] was -0.233; in experiment [9], 0.337; in experiment [10], -0.0672; in experiment [11], 0.735; in experiment [15], -0.244; in [17], -0.184. In addition, the composite z-score is 0.684 in experiment [18], 0.483 in experiment [19] and 0.286 in [20]. Moreover, the z-score was 0.311 (inactive) in experiment [8]; 0.238 (inactive) in [12]; -0.226 (inactive) in experiment [13]; 0.0563 (inactive) in experiment [14]; -1.02 (inactive) in experiment [16].
